Structures are written as SMILES. Among all 340,000 compounds or so, about 2,100 (0.62%) were called active.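 The calls were made as follows: active = first-screen hits whose inhibition reached a set limit at any dose in the follow-up dose series; inconclusive = inhibition above the set first-screen limit but never retested; inactive = the rest.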 The list is a sample of the results. Entries with a potency or affinity are not part of this list.

For orientation: inhibition means the change of the read-out against control, counted positive when it falls.

Sequence of Rac GTPase-activating protein 1 (Homo sapiens) (Q9H0H5 whole entry, looked up): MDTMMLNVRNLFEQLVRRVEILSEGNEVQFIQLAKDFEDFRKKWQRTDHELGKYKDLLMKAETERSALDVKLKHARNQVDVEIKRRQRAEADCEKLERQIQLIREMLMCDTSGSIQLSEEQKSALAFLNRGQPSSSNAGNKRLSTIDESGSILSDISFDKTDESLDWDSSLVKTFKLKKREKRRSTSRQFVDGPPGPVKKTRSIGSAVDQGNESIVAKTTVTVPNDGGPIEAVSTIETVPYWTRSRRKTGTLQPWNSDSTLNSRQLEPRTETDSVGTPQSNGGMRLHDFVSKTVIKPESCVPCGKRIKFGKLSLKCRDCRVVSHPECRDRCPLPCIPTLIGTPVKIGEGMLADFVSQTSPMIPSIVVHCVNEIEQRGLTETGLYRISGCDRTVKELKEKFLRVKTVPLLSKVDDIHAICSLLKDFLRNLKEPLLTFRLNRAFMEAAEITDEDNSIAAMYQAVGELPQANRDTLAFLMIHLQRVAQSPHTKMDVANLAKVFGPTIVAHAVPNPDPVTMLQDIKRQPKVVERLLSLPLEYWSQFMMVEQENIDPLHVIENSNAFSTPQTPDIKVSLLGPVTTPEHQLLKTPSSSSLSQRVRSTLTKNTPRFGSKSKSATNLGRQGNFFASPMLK

The test concerns the target Rac GTPase-activating protein 1 (Homo sapiens) (UniProt Q9H0H5). As to the kind of experiment: MgcRacGAP GTPase-activating activity inhibitors, confirmation, biochemical, ADP Hunter fluorescence, primary and confirmatory (AID 624330).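 Also: fluorescence reports GDP produced by GAP-driven GTP hydrolysis.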 Conditions: MgcRacGAP-stimulated Rac1 GTP hydrolysis, at 30 µM, stronger effect = higher value, GST-tagged Rac1 F28L mutant substrate.
`COc1ccccc1OCc1cc(C(=O)N2CC3C[C@@H]4CC2C[C@H](C3)C4)no1`: the inhibition is 3.59% (inactive). With `CCOc1ccccc1NC(=O)C(NCCc1ccc(OC)cc1)c1ccccc1` (centres undefined) the figure was -0.19% (inactive). Regarding `CCOc1ccccc1NC(=O)C(OC(=O)C1CC1)c1ccccc1` (centres undefined), the inhibition was -2.99% (inactive). With `CCOc1ccccc1NC(=O)C(OC(=O)c1ccccc1)c1ccccc1` (centres undefined) the figure was 12.2% (inactive). The value for `CCC(C(=O)Nc1cccc(C(F)(F)F)c1)c1ccccc1` (centres undefined) was 17.9% (inactive); that for `CCOc1ccccc1NC(=O)C(NCC1CCCCC1)c1ccccc1` (centres undefined) was 4.44% (inactive). With `CN(C)CCNC(C(=O)Nc1cc(Cl)cc(Cl)c1)c1ccccc1` (centres undefined) the figure was 5.37% (inactive); with `CC(NC(=O)c1ccco1)C(=O)N1CCCCC1` (centres undefined), 3.98% (inactive). With `O=C(COC(=O)c1cccnc1Cl)NC1CCCCC1`, the inhibition was 4.82% (inactive). In the case of `CC(C)Cc1cc(C(=O)N2CCN(c3ccc(F)cc3)CC2)no1`, the inhibition was 0.62% (inactive).

With `COc1cccc(C(=O)NC(=S)Nc2ccccc2N2CCOCC2)c1`, the inhibition is 6.71% (inactive).

As to `COc1ccc(C)cc1S(=O)(=O)N1CCC(C(=O)NCCc2ccccc2)CC1`, the inhibition was 14.5% (inactive). As for `COC(=O)c1ccc(Cl)c(NC(=O)CSc2nnc(-c3ccncc3)o2)c1`, the inhibition was 4.07% (inactive). With `OC1CCN(Cc2cn(Cc3ccccc3)nc2-c2cc3ccccc3o2)CC1` the figure was 5.47% (inactive); with `O=C(Nc1ccc(Cl)cc1)Nc1nnc(CSCc2ccccc2Cl)s1`, 12.1% (inactive); with `CN(C(=O)COc1ccccc1)c1ccc([N+](=O)[O-])cc1`, 7.5% (inactive). Turning to `Cc1ccccc1OCCNC(=O)c1ccco1`, the inhibition is 3.61% (inactive). Turning to `Cc1ccc(C(=O)NCC(C)NC(=O)c2ccc(C)c(C)c2)cc1C` (centres undefined), the inhibition is 4.02% (inactive). As to `CCOc1ccc(N2CC(C(=O)NCc3ccco3)CC2=O)cc1` (centres undefined), the inhibition was -1.21% (inactive).

As for `Cc1onc(-c2ccccc2)c1C(=O)NC(=S)NNC(=O)c1ccncc1`, the inhibition was 0.31% (inactive).

As to `CCCN(C(=O)Cc1csc(-c2ccccc2)n1)C1CCS(=O)(=O)C1` (centres undefined), the inhibition is 4.87% (inactive).

Consider `CCOC(=O)c1c(NC(=O)CN2CCN(C)CC2)sc(C(=O)Nc2ccccc2)c1C`, for which the inhibition is 8.53% (inactive). With `CCOC(=O)c1c(NC(=O)CSc2cccc[n+]2[O-])sc(C(=O)Nc2ccccc2)c1C` the figure was 7.58% (inactive). The value for `CCOc1ccc(S(=O)(=O)Nc2ccccc2C(=O)Nc2ccccc2N2CCOCC2)cc1` was 1.24% (inactive); that for `Cc1ccc(OC(=O)c2cccc(S(=O)(=O)N3CCN(C)CC3)c2)c(Br)c1` was 10% (inactive); that for `CCOc1ccc(C2NC(=O)C(C#N)=C(S)N2c2ccc(C)cc2)cc1OC` (centres undefined) was 51% (inactive). With `COc1ccc(N2C(S)=C(C#N)C(=O)NC2c2ccc(OC)c(OC)c2)cc1` (centres undefined) the figure was 29% (inactive).

As for `Cc1cc(C)c2[nH]c(=O)c(CN(CC3CCCO3)C(=S)NCc3ccco3)cc2c1` (centres undefined), the inhibition was 10.7% (inactive). With `CN(CC(=O)Nc1ccc(S(=O)(=O)N2CCCC2)cc1)Cc1cccc(Cl)c1Cl` the figure was 4.27% (inactive); with `Cc1ccc(CN2CC(C(=O)Nc3nc(C)cs3)CC2=O)cc1` (centres undefined), -0.43% (inactive); with `CCn1c2ccccc2c2cc(NC(=O)CN3CCCC3)ccc21`, 5.72% (inactive). The value for `Clc1ccc(OCCCCN2CCCCC2)cc1` was 28.9% (inactive); that for `OC(COc1ccc(Cl)cc1)CN1CCCCC1` (centres undefined) was -6.24% (inactive). With `COc1ccc(OCC#CCNC(C)(C)C)cc1` the figure was 18% (inactive); with `CC(C)NCC(O)COCCOc1ccc(Cl)cc1` (centres undefined), -1.4% (inactive); with `CN(C)CCCNc1ncnc2oc(-c3ccccc3)c(-c3ccccc3)c12`, 10.3% (inactive). Take `COc1ccccc1NC(=O)Cn1c(C)nc2c(sc(=S)n2Cc2ccco2)c1=O`: the inhibition is 8.75% (inactive). With `COC(=O)[C@H]1C[C@H]1[C@@H](NC(=O)c1ccc[nH]1)c1ccccc1` the figure was -1.4% (inactive); with `CC(=O)c1ccc(N2CCN(CC(=O)NCc3ccccc3)CC2)cc1`, 6.75% (inactive); with `CN(Cc1ccccc1)c1nc2c(c(=O)[nH]c(=O)n2C)n1CCOc1ccccc1`, 13.5% (inactive). The value for `O=c1/c(=C/c2ccccn2)sc2nc3ccccc3n12` was 6.92% (inactive); that for `Cc1ccc2c(nc3s/c(=C\c4ccc(-c5ccccc5C(=O)O)o4)c(=O)n32)c1C` was 19.4% (inactive); that for `CC1(C)CC(=O)C(N=Nc2ccc(-c3ccccc3)cc2)=C(O)C1` was 9.24% (inactive). With `CC1(C)OC(=O)C(=CNCCc2ccc(O)cc2)C(=O)O1` the figure was 17.2% (inactive). With `O=C(Cn1nnc(-c2ccc(Cl)cc2)n1)NC1CCS(=O)(=O)C1` (centres undefined), the inhibition is 9.8% (inactive). With `O=C1c2ccc([N+](=O)[O-])cc2S(=O)(=O)N1Cc1ccccc1` the figure was 11.7% (inactive); with `O=[N+]([O-])c1ccc(S(=O)Cc2ccccc2)c([N+](=O)[O-])c1` (centres undefined), 4.1% (inactive); with `O=c1c2c([N+](=O)[O-])cc([N+](=O)[O-])cc2sn1Cc1ccccc1`, 31% (inactive). The value for `N#Cc1c(N)n(Cc2ccccc2)c(=O)c2cc([N+](=O)[O-])ccc12` was 9.07% (inactive); that for `CCOC(=O)C(=CNc1ccc(O)c(C(=O)OC)c1)C(=O)OCC` was 17% (inactive). The value for `Cc1c(C(=O)COC(C)(C)C)[nH]c2ccccc12` was 8.87% (inactive). On to `O=C(NNC1OC(CO)C(O)C(O)C1O)c1cccc(Br)c1` (centres undefined), for which the inhibition is 0.41% (inactive). With `COc1ccc(N/C=C/C(=O)C(C)(C)C)cc1` the figure was 16.3% (inactive).

Take `CC(=O)Nc1ccc(N/C=C/C(=O)C(C)(C)C)cc1`: the inhibition was 7.27% (inactive). With `O=C(O)CCCn1ccc2cc(S(=O)(=O)N3CCCC3)ccc21` the figure was 4.17% (inactive); with `CC1CCN(CCCOc2ccc(Cl)cc2Br)CC1`, 20.7% (inactive); with `Cc1cc(Br)ccc1OCCOCCN1CCCC1`, 21.4% (inactive).

On to `Clc1ccc(OCCCN2CCCCC2)c(Br)c1`, for which the inhibition is 27.6% (inactive). With `Cc1cc(Br)ccc1OCCN1CCCC1` the figure was 31.4% (inactive); with `CCC(=NCc1ccccc1)C1=C(O)C(C(=O)OC)C(C)(C)CC1=O` (centres undefined), 2.32% (inactive); with `COC(=O)C1C(O)=C(C=Nc2ccccc2)C(=O)CC1(C)C` (centres undefined), -0.8% (inactive). The value for `CCCCC(=Nc1ccc(N)cc1)C1=C(O)C(C(=O)OC)C(C)(C)CC1=O` (centres undefined) was 28.1% (inactive). As for `CCCC(=O)C1=C(O)C(C(=O)OC)C(C)(C)CC1=Nc1ccc(N)cc1` (centres undefined), the inhibition is 7.34% (inactive). The value for `CCCC(=Nc1ccccc1)C1=C(O)C(C(=O)OC)C(C)(C)CC1=O` (centres undefined) was -1.06% (inactive); that for `COC(=O)C1C(O)=C(C=Nc2ccc3ccccc3c2)C(=O)CC1(C)C` (centres undefined) was 4.62% (inactive); that for `CC(C)Cn1c(N)c(/C=N/NC(=O)c2ccc(Cl)cc2)c(=O)n(C)c1=O` was 14.9% (inactive). `Cc1cccc(CNc2ccc(C(CC(N)=O)NC(=O)c3ccccc3)cc2[N+](=O)[O-])c1` (centres undefined): the inhibition is -3.89% (inactive). With `O=C(CSc1nccn1-c1ccc(Cl)cc1)N1CCCc2ccccc21` the figure was 4.77% (inactive). Regarding `Cc1ccc(NC(=O)N2CCCc3ccccc32)cc1C`, the inhibition is 3.97% (inactive). Consider `Cc1ccc2nc(C)cc(C(=O)OCC(=O)Nc3cccnc3Cl)c2c1`, for which the inhibition was 5.5% (inactive). The value for `COC(=O)c1ccc(Oc2coc3cc(OCc4ccc([N+](=O)[O-])cc4)ccc3c2=O)cc1` was -3.99% (inactive); that for `CCN1CCN(CCNC(=O)Cn2c(=O)c3cccn3c3ccc(F)cc32)CC1` was 13.8% (inactive); that for `C#CCNC(=O)C1=C[C@@H](C2CCCCC2)C[C@@H](OCCCCO)O1` was 6.51% (inactive). As to `C=CCn1c(SCCNC(C)=O)nc2cc(-c3ccccc3)sc2c1=O`, the inhibition was -6.43% (inactive). The value for `CCN(CC)CCOC(=O)/C=C/c1ccccc1` was 8.82% (inactive); that for `CCN(CC)C(=O)/C=C/c1ccccc1` was 10.4% (inactive). The value for `COc1cccc(CNC(=O)CCC2CCCN(C(=O)c3ccc(C)nc3)C2)c1` (centres undefined) was -7.59% (inactive); that for `O=C1NC(=S)N/C1=C\c1ccccc1OCc1ccc(C(=O)O)cc1` was 7.81% (inactive); that for `CN1C(=O)S/C(=C\c2ccccc2OCc2ccc(C(=O)O)cc2)C1=O` was 7.03% (inactive). With `CCCCC(=O)Nc1nn(CC(C)C)c2nc3ccccc3cc12` the figure was -1.14% (inactive). For `Cc1nnc2ccc(N3CCN(c4cccc(C(F)(F)F)c4)CC3)nn12`, the inhibition was 5.89% (inactive).

For `Cc1cc(=O)c(C(=O)O)nn1-c1cccc(C(F)(F)F)c1`, the inhibition is 6.55% (inactive). Consider `Cc1cccc(N2N=C(C(=O)O)CCC2=O)c1`, for which the inhibition is -5.61% (inactive). The value for `COCC(=O)N1CCN(c2cccc(C(F)(F)F)c2)CC1` was 4.48% (inactive); that for `FC(F)(F)c1cccc(N2CCc3cn[nH]c32)c1` was 12.6% (inactive). With `Cc1cccc(N2C(=O)CCC2=O)c1` the figure was 7.43% (inactive). The value for `OCCN(Cc1ccccc1)Cc1cccc(C(F)(F)F)c1` was 16.5% (inactive).

Regarding `CCOc1cccc(CN2CCN(c3cccc(C(F)(F)F)c3)CC2)c1O`, the inhibition was 0.147% (inactive).

For `COC(=O)c1sccc1NC(=O)CN(C)NS(=O)(=O)c1ccc([N+](=O)[O-])cc1`, the inhibition is -4.11% (inactive).

On to `CNC(=S)NCCCc1ccccc1`, for which the inhibition is 8.61% (inactive). The value for `C/C=C(\C)C(=O)OC1[C@H](OC(C)=O)C2(CO)C(CC1(C)C)C1=CCC3C4(C)CCC(O[C@@H]5O[C@H](C(=O)O)[C@@H](O[C@@H]6O[C@H](CO)[C@@H](O)[C@H](O)[C@H]6O)[C@H](O)[C@H]5O[C@H]5O[C@H](CO)[C@@H](O)[C@H](O)[C@H]5O)[C@](C)(CO)C4CCC3(C)[C@]1(C)C[C@H]2O` (some centres undefined) was 1.06% (inactive); that for `COCCOC1CCN(C(=O)C2CCC(=O)N(CCc3ccccc3)C2)CC1` (centres undefined) was 9.57% (inactive); that for `CCC(=O)c1ccc(CCCCCC(=O)O)s1` was 3.88% (inactive). With `O=C(O)/C=C/C(=O)Nc1ccccc1SC(F)(F)F` the figure was -1% (inactive).
